Hit rate of the full screen: of about 1,000 compounds, about 550 (55%) were called active. So high a share suggests a set chosen from earlier hits. A selection follows. A number with no mark means an inactive call. Cut-off read from the data, not from the text of the source: active = inhibition above about 50%; inactive = the rest.

A short description of this assay: yeast-expressed human NALP3 blockade, retest – luminescence, single concentration, confirmation (AID 488794). The note with it: yeast expressing human NALP3, luminescence read-out; at 10 µM; active compounds read high.
For orientation: inhibition means the change of the read-out against control, counted positive when it falls. Regarding `Cc1cccc(NC(=S)NC(=O)c2ccc(Br)o2)c1`, the inhibition was 65.7% (active).
With `CCN(CC)c1ccc(/C=N/Nc2nc(C)cc(C)n2)c(O)c1`, the inhibition was 63% (active).
Turning to `CCOC(=O)c1c(C)[nH]c(C(=O)COc2ccc3c(c2)OCO3)c1C`, the inhibition is 54.5% (active).
As for `O=[N+]([O-])/C=C/c1ccc2c(ccn2Cc2ccccc2)c1`, the figure is 96.3% (active); as for `Cc1ccnc(Nc2nc3ccccc3s2)n1`, 27.6%.
On to `O=C(Oc1c(-c2ccco2)oc2ccccc2c1=O)c1cccnc1`, for which the inhibition was 68.5% (active).
The figure for `Cc1c(C(=O)N2CCCc3ccccc32)oc2ccccc12` is 47.9%; for `CCSc1nc2sc3c(c2c(=O)n1-c1ccc(C)cc1)CCN(C)C3` it is 44.3%; for `COc1cc(N2C(=O)CSC2=S)cc(OC)c1OC` it is 35.6%.
Consider `O=C(Nc1ccc(Oc2ccccc2)cc1)c1ccco1`, for which the inhibition was 35.9%.
As for `CCCNc1ncnc2sc(C)c(C)c12`, the inhibition was 36.4%.
As for `O=C(Nc1ccccc1Cl)/C(Cl)=C(\Cl)S(=O)c1ccccc1` (stereo unspecified), the figure is 74.7% (active); as for `O=C(Nc1ccc2oc(-c3ccccc3F)nc2c1)c1ccco1`, 71.3% (active); as for `O=C(CSc1ccc(-c2ccc(-n3cccn3)cc2)nn1)Nc1ccc([N+](=O)[O-])cc1`, 18.1%.
For `Oc1ccc(Br)cc1/C=N/Nc1ccccn1`, the inhibition is 43.2%.
`Fc1ccccc1-c1cc2cc3c(cc2cn1)OCO3`: the inhibition is 39%.
As for `Cc1ccc2cccc(S(=O)(=O)N3CCN(c4ccccc4F)CC3)c2n1`, the figure is 47.8%; as for `Cn1c(=NC(=O)c2ccco2)sc2cccc(F)c21`, 34.1%.
Consider `CCCN(CC1CC1)C(=S)NC(=O)c1ccccc1Br`, for which the inhibition was 38.8%.
The figure for `Cc1ccc(O)c(NC(=O)c2cc(-c3ccco3)on2)c1` is 63.7% (active); for `CC(C)n1c(COc2ccccc2)nc2ccccc21` it is 47.7%.
As for `Oc1c(Cl)cc(Cl)c(Cl)c1Cc1c(O)c(Cl)cc(Cl)c1Cl`, the figure is 98.5% (active); as for `COc1ccccc1C(=O)Nc1ccc(NC(=O)c2ccco2)c(C)c1`, 32.3%; as for `Cc1ccc(-c2nn(C(C)(C)C)c3ncnc(N)c23)cc1`, 63.2% (active).
Regarding `Cc1cc(C)nc(NC(=O)Nc2ccccc2C(F)(F)F)n1`, the inhibition was 34.8%.
The figure for `O=C1CSC(=S)N1c1ccc(O)cc1` is 59.4% (active).
The figure for `O=[N+]([O-])c1c(NCCO)cc(Sc2nc3ccccc3s2)c2nonc12` is 48%; for `O=C(CSc1ncnc2c1oc1ccccc12)NC1CCCC1` it is 25.1%; for `O=C(CC(O)(C(F)(F)F)C(F)(F)F)Nc1ccc(Cl)c(Cl)c1` it is 99.8% (active).
For `N#Cc1nc(Cc2ccccc2)oc1NCCc1ccccc1`, the inhibition is 36.6%.
As for `Cc1ccc(OCc2nc(C#N)c(N3CCCC3)o2)cc1`, the figure is 53.5% (active); as for `CC1(C)CCSC(/C=C/c2ccccc2)=N1`, 79.8% (active).
With `O=C(NCc1ccc2c(c1)OCO2)c1c(O)nc2sccn2c1=O`, the inhibition is 38.4%.
As for `C[C@@H]1C[C@@H]2O[C@H]2/C=C\C=C\C(=O)Cc2c(Cl)c(O)cc(O)c2C(=O)O1`, the figure is 66.2% (active).
As for `CC(C)C(=O)N1CCN(CCN=CC2=C(O)CC(c3ccco3)CC2=O)CC1` (stereo unspecified), the figure is 62.1% (active); as for `CC(C)Sc1ncnc2c1cnn2-c1ccccc1`, 46.2%.
For the molecule `CN=C1C=C/C(=N/N=c2\ccn(O)cc2C)C=C1C`, the inhibition was 57.2% (active).
The figure for `CCc1cc(C(=O)Nc2nnc(C3CC3)s2)sc1C` is 40.9%; for `Cc1ccc(OCc2nc3ccccc3n2C)cc1` it is 57.2% (active); for `Cc1cc(C(=O)COc2ccc(Br)cc2F)c(C)n1C1CC1` it is 49.4%.
Take `Cc1ccc(CSc2nsc(C)c2C#N)cc1`: the inhibition was 48.2%.
The figure for `Cn1c(=O)c(C(=O)Nc2ncccn2)c(O)c2ccccc21` is 60.2% (active); for `Nc1c(-c2cccc(Cl)c2)cnn1-c1cccc([N+](=O)[O-])c1` it is 52.1% (active).
The figure for `CCc1noc(C)c1C(=O)Nc1nc2ccc(OC)cc2s1` is 55.5% (active); for `O=[N+]([O-])c1cccc(/C=N/Nc2ncc(Br)cn2)c1` it is 33.4%.
Turning to `CN(C)c1ccnc2sc(C(=O)c3ccccc3)c(N)c12`, the inhibition was 53.6% (active).
As to `CC(=NCc1ccc2c(c1)OCO2)C1=C(O)c2ccccc2C1=O`, the inhibition was 63.9% (active).
With `O=C(COc1ccccc1F)Nc1nc(-c2ccccn2)cs1`, the inhibition was 37.1%.
The figure for `CC(=O)[C@@]12O[C@@H]1C[C@H]1[C@@H]3CC[C@H]4C[C@@H](O)CC[C@]4(C)[C@H]3CC[C@@]12C` is 38.2%; for `COc1ccccc1OCc1nc2ccccc2s1` it is 43.2%; for `Cc1cc(C)c(/C=C2\C(=O)Nc3ccccc32)[nH]1` it is 36.6%.

The values are drawn from PubChem BioAssay AID488794 (Sanford-Burnham Center for Chemical Genomics, 2010).
